Glioma ERSR ind: qHTS for Inducers of the Endoplasmic Reticulum Stress Response (ERSR) in Human Glioma: qHTS; U87-MG GRP78 promoter luciferase reporter, 16 h; Potency, µM, most hits filed as activators; 0.02% of 420,000 active; note: series mostly up to about 76 µM; nearly all actives have a fitted effect of over 35% in size
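Stably transfected U87-MG human glioma cells carrying a GRP78-based luminescent sensor were seeded at 1000 cells/well, pin-dosed with compounds and incubated 16 h. Luciferase reagent was then added, and end-point luminescence was read after 10 min at room temperature.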
Vif-APOBEC3G blk: qHTS for Inhibitors of Vif-A3G Interactions: qHTS; DNA dC->dU-editing enzyme APOBEC-3G (Homo sapiens), Q9HC16; HeLa A3G-eYFP + Vif (tagged APOBEC3G with the HIV-1 protein that degrades it), YFP fluorescence, overnight; Potency, µM (top dose mostly 46.1 µM), hits mostly inhibitors; 0.076% of 410,000 active; AID 602310, 2012; note: nearly all actives have a fitted effect of over 60% in size
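HeLa cells stably expressing Vif and C-terminally eYFP-tagged A3G, seeded overnight at 37 deg C, then exposed to compound by pintool overnight at 37 deg C. Rise in yellow fluorescence (Ex 488/Em 500-530, Acumen) marks blocked Vif-driven A3G degradation.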
Vif-A3F inh: qHTS for Inhibitors of Vif-A3F Interactions: qHTS. HeLa A3F-eYFP + Vif (tagged APOBEC3F with the HIV-1 protein that degrades it), YFP fluorescence increase. Potency, µM (titrated, usually from 46.1 µM). 0.2% of 390,000 active; note: nearly all actives have a fitted effect of over 65% in size
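HeLa cells stably expressing A3F-eYFP plus Vif, plated and incubated overnight at 37 deg C, then exposed to compounds overnight at 37 deg C. Blocked degradation read as raised yellow fluorescence (Ex 488/Em 500-530).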
ALOX12 inh: Primary qHTS assay for inhibitors of human arachidonate 12S-lipoxygenase (ALOX12): Round 2; 1.1% of 580,000 active; Potency, µM (highest dose often 108 µM), hits mostly inhibitors; Polyunsaturated fatty acid lipoxygenase ALOX12 (Homo sapiens), P18054; purified 12hLO, xylenol orange hydroperoxide absorbance
Target sequence (P18054 whole entry, looked up): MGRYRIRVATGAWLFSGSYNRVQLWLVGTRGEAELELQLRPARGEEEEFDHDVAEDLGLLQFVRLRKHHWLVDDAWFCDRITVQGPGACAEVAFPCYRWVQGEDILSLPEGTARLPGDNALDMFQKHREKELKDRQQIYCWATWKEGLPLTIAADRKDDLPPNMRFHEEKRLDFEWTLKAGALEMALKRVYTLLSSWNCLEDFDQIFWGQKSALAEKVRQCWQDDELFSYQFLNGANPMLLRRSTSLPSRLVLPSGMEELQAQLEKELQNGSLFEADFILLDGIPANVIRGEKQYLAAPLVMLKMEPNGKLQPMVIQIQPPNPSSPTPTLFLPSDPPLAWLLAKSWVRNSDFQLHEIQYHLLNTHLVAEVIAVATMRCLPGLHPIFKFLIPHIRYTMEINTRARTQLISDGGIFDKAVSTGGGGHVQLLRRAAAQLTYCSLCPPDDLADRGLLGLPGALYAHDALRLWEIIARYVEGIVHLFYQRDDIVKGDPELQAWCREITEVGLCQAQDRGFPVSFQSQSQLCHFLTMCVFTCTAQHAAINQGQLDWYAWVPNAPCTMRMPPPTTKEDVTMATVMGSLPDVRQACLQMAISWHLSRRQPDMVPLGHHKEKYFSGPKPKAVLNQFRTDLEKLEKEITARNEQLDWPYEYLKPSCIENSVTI
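Purified human 12hLO (150 nM final) in 25 mM Hepes, 0.01% Triton X-100, pH 7.0 was preincubated 15 min at room temperature with compound. Then 40 uM arachidonic acid was added, 30 min. Hydroperoxide was read by Fe-XO absorbance ratio 573/405 nm.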
TRPML1 inh: qHTS for Inhibitors of the Human Mucolipin Transient Receptor Potential 1 (TRPML1); Mucolipin-1 (Homo sapiens), Q9GZU1; TRPML1-inducible cells, Ca2+ dye fluorescence, FDSS; active compounds read low; inhibition of EC80 agonist-evoked calcium signal; activity change, negative = inhibition, % (test concentration not listed); 0.02% of 390,000 active; AID 624415, 2012; in the data active = activity change below about -50%; inconclusive = between about -30% and that limit;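 note: stimulus is agonist 54-4 at its EC80 concentration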
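Calcium fluorescence in TRPML1-DL cells induced overnight with Tet: a 110 s read after compound pin addition, then a 110 s antagonist read after challenge with 54-4 at 4 uM final (EC80).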
TRPML1 ag: qHTS for Agonists of the Human Mucolipin Transient Receptor Potential 1 (TRPML1) | TRPML1-expressing cells, Ca2+ dye fluorescence, FDSS | AID 624414, 2012 | 0.12% of 410,000 active | Mucolipin-1 (Homo sapiens), Q9GZU1 | activation, % (concentration not given with the values); in the data active = activation above about 50%; inconclusive = mostly about 30% to 49%
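Tet-induced TRPML1-DL cells, 1,500 per well, cultured overnight, were loaded with a no-wash Ca2+ dye for 45–90 min. Calcium fluorescence was recorded on the FDSS for 110 s after compound addition, before the EC80 agonist (4 uM 54-4) was added.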
A number is an active result; ! = not active in a repeat. Only some compounds are listed: those with a hit (about 1.3% of all), similar ones and a draw of the others. Unless noted, calls come from the whole dose curve; as a rule, active = well fitted curve in the direction sought with a large enough effect; inconclusive = small, poorly fitted or top-dose-only effect, or another doubt; inactive = no such curve, though single readings can be large; an effect the other way counts as inactive or inconclusive.

Cc1cc(C)nc(Nc2nc(C(N)Cc3ccccc3)cs2)n1 (stereo not drawn) was read as Glioma ERSR ind inactive, Vif-APOBEC3G blk 4.47µM, ALOX12 inh inactive, TRPML1 inh inactive and TRPML1 ag inactive.
Screening COC(=O)[C@H](C)NC(=O)Nc1ccc2oc(-c3cccnc3)nc2c1 returned ALOX12 inh inactive.
COc1ccc(C(=O)Oc2c(C)cc(C(O)(C(F)(F)F)C(F)(F)F)cc2C)cc1 was read as ALOX12 inh inactive.
For CC(=O)Nc1cc(-c2ccc(CO)cc2)cn2c(-c3ccc(F)cc3)cnc12 the results were Glioma ERSR ind inconclusive, Vif-APOBEC3G blk inactive, ALOX12 inh 45µM and TRPML1 ag inactive.
Screening Cc1nc(SCc2nc3ccccc3[nH]2)c2oc3cc(Br)ccc3c2n1 returned Glioma ERSR ind inactive, Vif-APOBEC3G blk inconclusive, Vif-A3F inh inactive and ALOX12 inh inactive.
Screening Cc1ccc(OCCNC(=O)c2nn(C)c(=O)c3ccccc23)cc1 returned ALOX12 inh inactive.
CCn1nc(-c2ccccc2)c2nc3ccccc3nc21 was read as Glioma ERSR ind inactive, Vif-APOBEC3G blk 12.6µM, Vif-A3F inh 25.1µM, ALOX12 inh inactive, TRPML1 inh inactive and TRPML1 ag inconclusive.
Screening O=C(O)c1ccccc1-c1c2ccc(=O)cc-2oc2cc(O)ccc12 returned Glioma ERSR ind inactive.
For COC(=O)Cc1ccc(NC(=S)Nc2ccccn2)cc1 the results were Glioma ERSR ind inactive, Vif-APOBEC3G blk inactive, Vif-A3F inh inactive, ALOX12 inh 39.8µM, TRPML1 inh inactive and TRPML1 ag inactive.
O=C1/C(=C/c2ccco2)SC(=S)N1CCC(=O)N1CCCCC1CCO (stereo not drawn) was read as Glioma ERSR ind inactive, Vif-APOBEC3G blk inactive, Vif-A3F inh inactive, ALOX12 inh 44.7µM, TRPML1 inh inconclusive and TRPML1 ag inactive.
For CCCn1nc(-c2ccccc2)c2nc3ccccc3nc21 the results were Glioma ERSR ind inactive, Vif-APOBEC3G blk inactive, Vif-A3F inh inconclusive, ALOX12 inh inactive, TRPML1 inh inactive and TRPML1 ag inactive.
For Cc1ccc(S(=O)(=O)NN(Cc2ccccc2)Cc2ccccc2)cc1 the results were Glioma ERSR ind inactive, Vif-APOBEC3G blk inactive, Vif-A3F inh inactive, ALOX12 inh 15.8µM, TRPML1 inh inactive and TRPML1 ag inactive.
Screening Cc1csc(NC(=O)c2cc(C)nc3ccccc23)n1 returned Glioma ERSR ind inactive, Vif-APOBEC3G blk inactive, Vif-A3F inh inactive, ALOX12 inh inactive, TRPML1 inh inactive and TRPML1 ag inactive.
Screening CCOc1cc(/C=C/C(=O)c2cccc(Cl)c2)cc(Cl)c1O returned ALOX12 inh 5.62µM.
Clc1ccc(-c2cnc([C@@H]3COCCN3C3CCCCC3)[nH]2)s1 was read as ALOX12 inh inactive.
`COc1ccccc1/C=C/C=N/n1c(-c2cc(-c3ccccc3)n[nH]2)n[nH]c1=S` gave Glioma ERSR ind inactive, Vif-APOBEC3G blk inactive, Vif-A3F inh inactive, ALOX12 inh 10µM, TRPML1 inh inactive and TRPML1 ag inactive.
`CC(C)CCNC(=O)CCNC(=O)c1ccccc1` gave ALOX12 inh inactive.
`CC(C)CCn1c(SCCc2ccccc2)nc2c1c(=O)n(C)c(=O)n2C` gave ALOX12 inh inactive.
`O=C(NC1CCCc2ccccc21)c1cc(-c2ccncc2)nc2ccc(Cl)cc12` (stereo not drawn) gave ALOX12 inh inactive.
`Cc1cccc(CNc2ccnc(-c3ccoc3)n2)c1` gave Glioma ERSR ind inactive and ALOX12 inh 20µM.
O=C(COc1ccccc1Cl)NC(=S)Nc1ccccc1N1CCCC1 was read as Glioma ERSR ind inactive, Vif-APOBEC3G blk inactive, Vif-A3F inh inactive, ALOX12 inh inconclusive, TRPML1 inh inactive and TRPML1 ag inactive.
CC1(c2ccccc2)N(Cc2ccccc2C#N)C(=O)OC12CCN(Cc1ccccc1F)CC2 (stereo not drawn) was read as ALOX12 inh inactive.
For Cc1cc(N2CCOCC2)nc(NCc2ccccc2)n1 the results were Glioma ERSR ind inactive, Vif-APOBEC3G blk inactive, Vif-A3F inh inactive, ALOX12 inh inactive, TRPML1 inh inactive and TRPML1 ag 79.9.
For O=C(O)c1ccc(N2C(=O)C/C(=C/c3c[nH]c4ccccc34)C2=O)cc1 the results were ALOX12 inh inactive.
COC(=O)c1sc(NC(=O)c2csc3ccccc23)nc1C was read as ALOX12 inh inactive.
`Cc1ccc(OCCn2c(=S)[nH]c3ccccc32)c(C(C)C)c1` gave Glioma ERSR ind inactive, Vif-APOBEC3G blk inactive, Vif-A3F inh inactive, ALOX12 inh 32µM, TRPML1 inh inactive and TRPML1 ag inactive.
For CC1(c2ccccc2)N(Cc2cccnc2)C(=O)OC12CCN(Cc1ccccc1O)CC2 (stereo not drawn) the results were ALOX12 inh inactive.
COc1cc(/C=C2\SC(=Nc3ccccc3OC)NC2=O)ccc1O was read as Glioma ERSR ind inactive, Vif-APOBEC3G blk inconclusive, Vif-A3F inh inconclusive, ALOX12 inh inconclusive, TRPML1 inh inactive and TRPML1 ag inactive.
`CN(C)C(=O)c1ccc(NC(=O)c2cc(-c3ccco3)nc3ccccc23)cc1` gave Glioma ERSR ind inactive, Vif-APOBEC3G blk inactive, Vif-A3F inh inactive, ALOX12 inh 16µM!, TRPML1 inh inactive and TRPML1 ag inactive.
`N#CC1=C(N)Oc2cc(N)ccc2C1c1ccc(F)cc1` (stereo not drawn) gave Glioma ERSR ind inactive, Vif-APOBEC3G blk inconclusive, Vif-A3F inh inactive, ALOX12 inh inactive, TRPML1 inh inactive and TRPML1 ag inactive.
Screening S=c1[nH]nc(-c2ccccc2)n1C1C=CCCC1 (stereo not drawn) returned Glioma ERSR ind inactive, Vif-APOBEC3G blk inactive, Vif-A3F inh inactive, ALOX12 inh 44.7µM, TRPML1 inh inactive and TRPML1 ag inactive.
Screening CCN(CC)c1ccc2cc(-c3nnc(-c4ccccc4)o3)c(=O)oc2c1 returned Glioma ERSR ind inactive, Vif-APOBEC3G blk inconclusive, Vif-A3F inh inactive, ALOX12 inh inactive, TRPML1 inh inactive and TRPML1 ag 72.2.
O=C(NCc1cccnc1)c1ccc(N2CCC(NCCCn3ncc4ccccc43)CC2)cc1 was read as ALOX12 inh inactive.
CCOC(=O)/C(=C/C=C1\Sc2cc(C)c(C)cc2N1CC)C(C)=O was read as Glioma ERSR ind inactive, Vif-APOBEC3G blk inactive, Vif-A3F inh inactive, ALOX12 inh inactive, TRPML1 inh inactive and TRPML1 ag 89.8.
